# Test results: PubChem BioAssay
# Active and inactive are the calls of the source.
# Legend:
# [1] = test system: Plasmodium falciparum Sir2 (PF13_0152, Sir2A); assay: pfSir2 binders on small-molecule microarrays, primary screen, biochemical, small-molecule microarray, 635 nm fluorescence (AID 1098); details: small-molecule microarray binding, fluorescence 635 nm; higher = more signal;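 also: score merges spot fluorescence intensity with its signal-to-noise ratio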
# [2] = small-molecule microarray binders of probe aDKK1, primary screen, biochemical, biotinylated probe, 635/667 nm fluorescence (AID 1099); details: higher = more signal;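 also: score merges 667nm spot fluorescence with signal to noise across triplicate slides; reference of the scale not given here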
# [3] = small-molecule microarray binders of probe aCHRDL2, primary screen, biochemical, biotinylated probe, 635/667 nm fluorescence (AID 1100); details: higher = more signal
# [4] = splicing luciferase reporter signal modulators, primary screen, spliceosome inhibition project, cell-based, HEK293, splice +/- reporter (AID 1101); details: luminescence, 24 h, higher = more signal, called active from +8 up or from −8 down;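 also: HEK293 cells carrying a splicing-competent luciferase reporter gene; test concentration not given here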
# [5] = target: Fibroblast growth factor 10 (Homo sapiens) (UniProt O15520); assay: FGF10 binders on small-molecule microarrays, primary screen, biochemical, small-molecule microarray, 635 nm fluorescence (AID 1102); details: FGF10 binding, fluorescence 635 nm, higher = more signal
# Chain of Fibroblast growth factor 10 (Homo sapiens) (O15520 whole entry, looked up): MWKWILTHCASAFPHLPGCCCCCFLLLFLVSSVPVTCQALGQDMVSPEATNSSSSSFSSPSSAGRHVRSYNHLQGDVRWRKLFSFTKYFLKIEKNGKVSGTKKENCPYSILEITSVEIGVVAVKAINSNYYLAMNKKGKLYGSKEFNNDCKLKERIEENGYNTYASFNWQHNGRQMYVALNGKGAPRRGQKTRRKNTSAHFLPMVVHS
# [6] = test system: glycogen synthase kinase-3 (GSK3A per assay name; protocol says GSK3B); assay: GSK3 binders on small-molecule microarrays, primary screen, biochemical, small-molecule microarray, 635 nm fluorescence, GSK3A (AID 1103); details: small-molecule microarray binding, fluorescence 635 nm; higher = more signal; also: the record names both GSK3A and GSK3B
# [7] = target: Epidermal growth factor receptor (Homo sapiens) (UniProt P00533); assay: EGFR binders on small-molecule microarrays, primary screen, biochemical, small-molecule microarray, 635 nm fluorescence (AID 1104); details: EGFR binding, higher = more signal;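 also: score merges 667 nm emission intensity with spot signal to noise over triplicate slides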
# Chain of Epidermal growth factor receptor (Homo sapiens) (P00533 whole entry, looked up): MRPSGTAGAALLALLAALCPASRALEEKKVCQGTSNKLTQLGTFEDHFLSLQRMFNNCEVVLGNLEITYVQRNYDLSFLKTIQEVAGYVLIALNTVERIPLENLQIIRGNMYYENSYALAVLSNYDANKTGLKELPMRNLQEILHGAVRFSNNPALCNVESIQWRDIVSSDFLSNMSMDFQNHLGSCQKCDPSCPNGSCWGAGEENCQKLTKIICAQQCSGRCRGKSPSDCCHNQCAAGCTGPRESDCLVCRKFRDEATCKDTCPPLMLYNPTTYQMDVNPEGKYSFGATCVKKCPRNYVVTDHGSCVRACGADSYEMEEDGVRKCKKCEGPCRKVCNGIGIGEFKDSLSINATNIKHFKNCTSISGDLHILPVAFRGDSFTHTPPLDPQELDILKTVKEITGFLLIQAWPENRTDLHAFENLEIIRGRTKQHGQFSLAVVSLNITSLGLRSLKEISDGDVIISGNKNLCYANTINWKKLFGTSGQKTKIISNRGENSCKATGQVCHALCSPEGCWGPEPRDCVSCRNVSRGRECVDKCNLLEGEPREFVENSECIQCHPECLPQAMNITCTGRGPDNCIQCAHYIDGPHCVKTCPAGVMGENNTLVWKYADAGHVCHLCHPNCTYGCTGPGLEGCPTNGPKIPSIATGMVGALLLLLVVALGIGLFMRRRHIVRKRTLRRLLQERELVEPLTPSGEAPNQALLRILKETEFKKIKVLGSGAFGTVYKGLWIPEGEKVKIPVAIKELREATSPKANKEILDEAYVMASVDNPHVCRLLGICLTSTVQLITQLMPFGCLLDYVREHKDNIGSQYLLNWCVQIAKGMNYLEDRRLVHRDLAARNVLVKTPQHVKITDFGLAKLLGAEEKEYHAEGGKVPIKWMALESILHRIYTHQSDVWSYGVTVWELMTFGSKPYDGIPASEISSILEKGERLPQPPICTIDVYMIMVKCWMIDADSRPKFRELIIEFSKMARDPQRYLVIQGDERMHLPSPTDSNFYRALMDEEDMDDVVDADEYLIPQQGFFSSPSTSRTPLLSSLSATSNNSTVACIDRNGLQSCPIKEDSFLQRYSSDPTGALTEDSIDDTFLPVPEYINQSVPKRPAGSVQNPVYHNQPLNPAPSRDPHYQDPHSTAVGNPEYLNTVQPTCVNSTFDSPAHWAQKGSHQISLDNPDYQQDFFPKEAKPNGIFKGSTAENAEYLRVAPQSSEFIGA
# [8] = target: Follistatin-related protein 3 (Homo sapiens) (UniProt O95633); assay: FSTL3 binders on small-molecule microarrays, primary screen, biochemical, small-molecule microarray, 635 nm fluorescence (AID 1105); details: FSTL3 binding, higher = more signal;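 also: score merges emission near 667 nm and signal to noise per printed spot across three slides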
# Chain of Follistatin-related protein 3 (Homo sapiens) (O95633 whole entry, looked up): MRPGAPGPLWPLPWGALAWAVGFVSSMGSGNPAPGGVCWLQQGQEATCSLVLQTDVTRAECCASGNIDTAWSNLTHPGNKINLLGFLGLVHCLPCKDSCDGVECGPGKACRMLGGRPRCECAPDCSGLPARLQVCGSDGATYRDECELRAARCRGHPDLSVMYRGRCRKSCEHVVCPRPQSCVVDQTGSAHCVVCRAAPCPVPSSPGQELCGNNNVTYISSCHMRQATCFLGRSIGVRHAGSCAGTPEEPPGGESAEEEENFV
# [9] = target: Dickkopf-related protein 1 (Homo sapiens) (UniProt O94907); assay: DKK1 binders on small-molecule microarrays, primary screen, biochemical, small-molecule microarray, 635 nm fluorescence scan (AID 1106); details: DKK1 binding, higher = more signal;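 also: score merges emission near 667 nm with signal to noise over three replicate slides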
# Chain of Dickkopf-related protein 1 (Homo sapiens) (O94907 whole entry, looked up): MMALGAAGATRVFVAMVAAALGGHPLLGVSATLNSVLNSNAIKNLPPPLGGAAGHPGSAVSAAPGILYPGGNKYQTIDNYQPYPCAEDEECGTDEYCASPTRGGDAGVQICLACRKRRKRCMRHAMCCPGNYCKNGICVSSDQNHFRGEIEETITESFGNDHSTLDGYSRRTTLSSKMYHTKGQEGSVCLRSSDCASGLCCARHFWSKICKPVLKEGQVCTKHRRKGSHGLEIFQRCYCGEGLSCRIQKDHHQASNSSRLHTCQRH
# [10] = test system: Inhibin beta A chain (activin A); assay: INHBA (activin A) binders on microarrays, primary screen, biochemical, small-molecule microarray, 635 nm fluorescence scan (AID 1107); details: small-molecule microarray binding, higher = more signal;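 also: mouse activin A protein probed at 4.33 µg/mL on printed slides; score merges bound-protein fluorescence near 667 nm with spot signal-to-noise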
Structure (SMILES),composite z-score [1],composite z-score [2],composite z-score [3],z-score [4],composite z-score [5],composite z-score [6],composite z-score [7],composite z-score [8],composite z-score [9],composite z-score [10]
COC(=O)C1=CC(CCCO)=CC(C)N(Cc2cccc(OC(F)(F)F)c2)C=C1C(=O)OC (stereo not given),0.325,0.116,0.259,-0.488 (inactive),0.278,-0.606,-0.94,0.0535,-0.695,0.383
Cc1cccc([C@H]2C[C@H]3C(Br)=C[C@@H]2C(=O)[C@]32CO2)c1,-0.256,-0.423,-0.0607,-0.517 (inactive),-0.711,-0.869,-0.0431,-0.412,0.404,1.37
COc1cc(NN2C(C(O)c3cc(OC)c(OC)c(OC)c3)C=CC3C(=O)N(c4ccccc4)C(=O)C32)cc(OC)c1OC (stereo not given),0.815,0.981,0.561,0.269 (inactive),1.26,1.3,0.165,1.1,0.101,0.759
CCOC(=O)C1=CC[C@@H](c2ccccc2)N(S(=O)(=O)c2ccc(C)cc2)[C@H]1C=Cc1ccccc1,1.66,0.37,1.03,0.151 (inactive),0.322,0.193,-0.647,-0.745,-0.548,0.58
COC(=O)C(CC#Cc1ccc2c(c1)[C@]1(C(=O)N2)[C@H](c2ccc(O)cc2)N2[C@H](c3ccccc3)[C@H](c3ccccc3)OC(=O)[C@H]2[C@@H]1C(=O)N1CCCCCCC1)C(=O)OC,1.48,2.23,1.22,-0.83 (inactive),0.869,1.32,0.765,1.54,1.22,1.77
O=C1OCC=C[C@H]2OC34C=CCN(c5ccc6ccccc6c5)C(=O)[C@H]3N(CCCCCO)C(=O)[C@@H]4[C@@H]12 (stereo not given in full),1.88,0.07,0.878,-0.57 (inactive),-1.17,-1.55,-1.44,-1.56,-1.41,-0.255
COc1ccc(C#Cc2ccc3c(c2)[C@]2(C(=O)N3)[C@H](C(=O)N3CCCCCCC3)[C@H]3C(=O)O[C@H](c4ccccc4)[C@H](c4ccccc4)N3[C@@H]2c2ccc(O)cc2)cc1,1.57,1.36,0.696,-0.547 (inactive),0.684,1.16,0.427,1.2,0.608,0.85
CN1C(=O)C2C(C1=O)C1C=C(CCCO)C2C(C2CC2)N1Cc1cc2c(cc1Br)OCO2 (stereo not given),0.553,-0.272,0.288,-0.0854 (inactive),0.357,0.963,-0.0564,-0.0617,0.107,1.36
